# Measured values as given in PubChem BioAssay (NCATS).
# “And” between values parts separate entries of the source, which are not always exact repeats. Equal entries are not always repeated. Records with an inconclusive call do not appear. Where a call stands in place of a potency, no number is given. Where a structure was tested more than once in an assay, its records may differ in their call. The source made the active and inactive calls. Unless noted, the call rests on the fitted dose curve.
# Key:
# [1] = Cytotoxicity counterscreen for inhibitors of SARS-CoV-2 cell entry (AID 1645845); further: nearly all actives have a fitted effect of over 50% in size; further: potency means the concentration at half of the fitted maximal effect
# Outline: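 HEK293-ACE2 cells (Expi293F stably expressing human ACE2) seeded overnight, then compound for 1 h plus 48 h at 37C. Viability as ATP content by luminescence; normalized to wells with cells and media-only wells.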
# [2] = Primary qHTS to identify inhibitors of SARS-CoV-2 cell entry (AID 1645846); further: nearly all actives have a fitted effect of over 45% in size; further: potency means the concentration at half of the fitted maximal effect
# Outline: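 HEK293 cells stably expressing human ACE2, pre-treated 1 h with compound, then infected with MLV particles pseudotyped with Wuhan-Hu-1 spike (C-terminal 19-aa truncation). Luciferase luminescence after 48 h at 37 °C, normalised to spike PP and bald PP.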
# [3] = Primary qHTS for inhibitors of nuclear receptor binding SET domain protein 2 (NSD2) in an isogenic RCH-ACV NSD2 p.E1099K mutant (9B) (AID 1645876; active means well fitted curve in the direction sought with a large enough effect; an effect the other way counts as inactive or inconclusive; further: nearly all actives have a fitted effect of over 70% in size)
# [4] = Primary qHTS for inhibitors of nuclear receptor binding SET domain protein 2 (NSD2) in an RCH-ACV wild type WT cells (2C) (AID 1645877; active means well fitted curve in the direction sought with a large enough effect; an effect the other way counts as inactive or inconclusive; further: nearly all actives have a fitted effect of over 70% in size; further: potency means the concentration at half of the fitted maximal effect)
# [5] = activity change, negative = inhibition: at 57.1 µM (top of the series) unless noted
smiles,measurement,setting,value
N#Cc1ccc(NC(=O)Nc2ccccc2Br)c2n[nH]nc12,Potency,[1],inactive
same,Potency,[2]; [5],inactive
COc1ccccc1[C@H](c1cccc2ccccc12)[C@@](C)(C#N)C(=O)N1CCC(c2cccc(C(F)(F)F)c2)CC1,Potency,[1],inactive
same,"activity change, negative = inhibition",[2]; [5],-3.93%
Cc1cc(SCc2sc(-c3ccc(C(F)(F)F)cc3)nc2C)ccc1OCC(=O)O,Potency,[1],inactive
same,Potency,[2]; [5],inactive
CCN(CC)CCn1c(=O)c(Cc2ccc(OC)cc2)nc2ccccc21,Potency,[1],inactive
same,"activity change, negative = inhibition",[2]; [5],-28.6%
CCCn1c(=O)c2[nH]c(C34CC5CC3C[C@@H](C5)C4)nc2n(CCC)c1=O,Potency,[1],inactive
same,"activity change, negative = inhibition",[2]; [5],-12.4%
Cc1cccc(-c2nn(C(=S)Nc3ccccc3)cc2-c2ccnc3ccccc23)n1,Potency,[1],inactive
same,Potency,[2]; [5],inactive
O=C(O)c1ccc2cc(-c3ccc(O)c(C45CC6CC(CC(C6)C4)C5)c3)ccc2c1,Potency,[1],3.16 µM (active)
same,Potency,[2]; [5],1.58 µM (active)
C[C@H](CN1CCCC1)C(=O)c1ccc(C(F)(F)F)cc1,Potency,[1],inactive
same,"activity change, negative = inhibition",[2]; [5],-4.68%
CCN1CCN(c2cc3c(cc2F)c(=O)c(C(=O)O)cn3C2CC2)CC1,Potency,[1],inactive
same,Potency,[2]; [5],inactive
CC(=O)N[C@@H](CCC(N)=O)C(=O)O,Potency,[1],inactive
same,"activity change, negative = inhibition",[2]; [5],-25.1%
CCOc1cc(C(=O)Nc2ccc(Cl)c(-c3nc4ccccc4[nH]3)c2)cc(OCC)c1OCC,Potency,[1],inactive
same,Potency,[2]; [5],25.1 µM (active)
O=C(O)CC(O)C(=O)O (stereo unspecified),Potency,[1],inactive
same,Potency,[2]; [5],inactive
CCCCCN(CCC12CC3CC(CC(C3)C1)C2)C(=O)NCCCc1ccncc1,Potency,[1],inactive
same,"activity change, negative = inhibition",[2]; [5],-12.6%
CC(C)(C)C(O)/C=C/c1ccc2c(c1)OCO2 (stereo unspecified),Potency,[1],inactive
same,"activity change, negative = inhibition",[2]; [5],-17.5%
CC(C)(C)c1cc(C(=O)O)c(NC(=O)Nc2ccc3[nH]ncc3c2)s1,Potency,[1],inactive
same,Potency,[2]; [5],inactive
CC[N+](C)(CC)CCOC(=O)C(O)(c1ccccc1)C1CCCCC1 (stereo unspecified),Potency,[1],inactive
same,Potency,[2]; [5],inactive
O=C(NCCCNc1nc(Nc2cccc(NC(=O)N3CCCC3)c2)ncc1I)c1cccs1,Potency,[1],inactive
same,Potency,[2]; [5],inactive
Cc1c(C)c2c(c(C)c1OC(=O)c1cccnc1)CC[C@@](C)(CCC[C@H](C)CCC[C@H](C)CCCC(C)C)O2,Potency,[1],inactive
same,Potency,[2]; [5],inactive
[O-][n+]1cccc(/C(Cl)=N/OC[C@@H](O)CN2CCCCC2)c1,Potency,[1],inactive
same,Potency,[2]; [5],inactive
CCOC(=O)c1c(C)n(C)c2ccc(O)cc12,Potency,[1],inactive
same,"activity change, negative = inhibition",[2]; [5],-9.91%
CCCCOCCOc1nc(-c2ccc(C(=O)O)c(F)c2)sc1C,Potency,[1],inactive
same,"activity change, negative = inhibition",[2]; [5],-25.8%
c1ccc2c(CCNc3ccc(Nc4ccncc4)cc3)c[nH]c2c1,Potency,[1],17.8 µM (active)
same,Potency,[2]; [5],8.91 µM (active)
Cc1ccc(C(=O)Nc2cccc(C(F)(F)F)c2)cc1-c1ccc2nc(NCCN3CCOCC3)ncc2c1,Potency,[1],inactive
same,Potency,[2]; [5],31.6 µM (active)
COc1cccc(OC)c1-c1cc(C(=O)NC2(C(=O)O)C3CC4CC(C3)CC2C4)nn1-c1ccnc2cc(Cl)ccc12 (stereo unspecified),Potency,[1],inactive
same,Potency,[2]; [5],inactive
CC1=C(/C=C/C(C)=C/C=C/C(C)=C/C(=O)O)C(C)(C)CCC1,Potency,[1],inactive
same,Potency,[2]; [5],inactive
Cc1nnc(C(C)C)n1C1CC2CCC(C1)N2CC[C@H](NC(=O)C1CCC(F)(F)CC1)c1ccccc1 (stereo partly specified),Potency,[1],inactive
same,"activity change, negative = inhibition",[2]; [5],2.02% and -27.6%
CC(=O)OCC(=O)[C@@]1(O)[C@H](C)C[C@H]2[C@@H]3C=C(C)C4=Cc5c(cnn5-c5ccccc5)C[C@]4(C)[C@@H]3[C@@H](O)C[C@@]21C,Potency,[1],inactive
same,Potency,[2]; [5],inactive
Cn1cc(-c2ccc3nnc(Sc4ccc5ncccc5c4)n3n2)cn1,Potency,[1],inactive
same,Potency,[2]; [5],inactive
Cc1cccc(-c2[nH]ncc2-c2ccc3ncccc3n2)n1,Potency,[1],inactive
same,"activity change, negative = inhibition",[2]; [5],-1.7%
COc1ccc2cc(CCC(C)=O)ccc2c1,Potency,[1],inactive
same,Potency,[2]; [5],inactive
COc1cc2nc(-c3ccc(N4CCN(C)CC4)cc3)nc(NCCN3CCOCC3)c2cc1OC,Potency,[1],inactive
same,"activity change, negative = inhibition",[2]; [5],-14.2%
O=C(Nc1cccc(C2=NCCN2)c1)Nc1cccc(C2=NCCN2)c1,Potency,[1],inactive
same,Potency,[2]; [5],inactive
CCOc1cc(NC(C)=O)ccc1C(=O)OC,Potency,[1],inactive
same,Potency,[2]; [5],inactive
O=C(Nc1ccc(OC(F)(F)F)cc1)c1sccc1NCc1ccnc2ccccc12,Potency,[1],inactive
same,"activity change, negative = inhibition",[2]; [5],-18%
Cc1cc(C(=O)NNCc2ccccc2)no1,Potency,[1],inactive
same,"activity change, negative = inhibition",[2]; [5],-26.2% [at 114 µM]
Cc1cn(-c2cc(NC(=O)c3ccc(C)c(Nc4nccc(-c5cccnc5)n4)c3)cc(C(F)(F)F)c2)cn1,Potency,[1],inactive
same,"activity change, negative = inhibition",[2]; [5],-29.3%
C[C@@H]1CN(c2c(F)c(N)c3c(=O)c(C(=O)O)cn(C4CC4)c3c2F)C[C@H](C)N1,"activity change, negative = inhibition","[2]; SARS-CoV-2 pseudovirus cell entry assay, luminescence, at 27.1 µM (top of the series)",-12.9%
same,"activity change, negative = inhibition","[2]; SARS-CoV-2 pseudovirus cell entry assay, luminescence, at 57.1 µM (top of the series)",-5.48%
CC(C)(C)c1cc(C=C(C#N)C#N)cc(Br)c1O,Potency,[3],inactive
same,Potency,[4],16.4 µM (active) and inactive
